HIV RNase H inh = HIV-1 RT RNase H inhibitors, primary screen, biochemical, fluorescence | RT-RNase H RNA/DNA duplex cleavage | Gag-Pol polyprotein (Human immunodeficiency virus type 1 group M subtype B (isolate … | inhibition, % at 10 µM | AID 565, 2006 | actives 1.9% (n = 65,000); in the data active = inhibition above about 50%
RmlCD inh mix = RmlC and RmlD coupled enzyme inhibitors, primary screen, biochemical, 384-well, compound mixtures, retest | RmlC/RmlD coupled enzyme inhibition, 384-well mixture HTS | inhibition, % at 5.5 µM | actives 0.39% (n = 110,000); in the data active = inhibition above about 30%, passing the limit was not always enough; inconclusive = no clear call, values can overlap the other calls
* hit, by the source's call; ? = inconclusive; nt = no result given; + = active, no number; ! = a repeat was not active. The full list was thinned out, with hits kept by preference.

SMILES | HIV RNase H inh | RmlCD inh mix
Cc1ccc(/C=c2\sc3nc(-c4ccco4)nn3c2=O)o1 | 29.6 | -11.9
CCOC(=O)CSC1=C(C#N)C(c2ccc(C)cc2)C2=C(CCCC2=O)N1 (stereo unspecified) | -3.6 | 3.3
CCOC(=O)c1cc2c(nc1N)CC(C)(C)OC2 | nt | 38.9*
CCS(=O)(=O)N1CCN(c2nc(-c3ccccc3)cs2)CC1 | 55.7* | 15.6
CCCCS/C(N)=N/N=C/c1ccccc1O | nt | -8.5
CC1CCN(S(=O)(=O)c2ccc(NC(=O)Cc3ccccc3)cc2)CC1 | nt | -3.7
CNc1sc(C(=O)c2ccc(F)cc2)c(N)c1-c1nc2ccccc2s1 | nt | -9.2
Cc1cccc(C)c1NC(=O)c1c(-c2ccccc2)noc1C | -9.0 | 9.8
Cc1c(NC(=O)CN2CCCc3ccccc32)c(=O)n(-c2ccccc2)n1C | -5.4 | 75.0
Cc1cc(NC(=O)c2ccc(S(=O)(=O)N3CCCC3)cc2)nc2c1c(=O)oc1ccccc12 | 72.0* | 12.3
O=C(O)CCc1ccc(-c2cccs2)n1NC(=O)c1ccc(O)cc1 | 50.6* | -44.0
COc1ccc(N2CCN(Cc3cc(=O)oc4c3ccc3ccccc34)CC2)cc1 | 54.4* | nt
COc1ccc(C2CC(=O)C3=C(C2)Nc2ccccc2N(C(=O)C2CC2)C3c2cccnc2)cc1OC (stereo unspecified) | 4.2 | -4.4
COCc1cc(C)nc(NCCO)c1C#N | nt | 5.4
CCCc1cc(=O)oc2c(CN3CCCC3)c(O)c(Cl)cc12 | 2.0 | 59.0*
COc1ccc(CCNC(=O)COC(=O)c2ccco2)cc1OC | -5.8 | 6.9
CC(c1ccc(Br)cc1)N1CC23C=CC(O2)C(C(=O)O)C3C1=O (stereo unspecified) | -14.2 | 8.8
CC1(C)Cc2nc(N3CCOCC3)c(C#N)cc2CO1 | -8.4 | -39.7
COc1ccc(C2=Nn3c(nnc3-c3cccnc3)SC2)cc1 | -50.6 | -8.9
CC(Nc1n[nH]c(=S)[nH]c1=O)C(=O)OCc1ccccc1 (stereo unspecified) | 53.0* | 1.2
COc1ccccc1NC(=O)c1sc2ncn(Cc3cccc(C)c3)c(=O)c2c1C | nt | 65.6*
COCCN1CCn2c(nc3cc(NC(=O)NC4CCCCC4)ccc32)C1 | -14.5 | 59.4*
CC(C)CC1C(C#N)=C(N)SC(N)=C1C#N | 51.0* | -11.4
Cc1c(O)c(CN2CCCC2)cc2c1oc(=O)c1ccccc12 | -2.2 | 9.0
CCOC(=O)CN(C(=O)CNC(=O)c1ccco1)C(C(=O)NC1CCCCC1)c1cccs1 (stereo unspecified) | nt | -10.4
SMILES | HIV RNase H inh | RmlCD inh mix
CCO[C@H]1OC(C(=O)O)=C[C@@H](C2CC2)[C@@H]1CCCO | nt | -8.6
O=c1c2c([nH]c3ccc(Br)cc13)CCCC2 | -1.8 | -28.5
Cc1cc(C(=O)Nc2sc(C)c(C)c2C#N)no1 | 23.1 | 69.7
CCn1cc(C(=O)NCc2ccco2)c(=O)c2cc(S(=O)(=O)N3CCCCCC3)ccc21 | -24.1 | 5.0
CSc1n[nH]c(NC2=CC(=O)CCC2)n1 | 3.9 | 8.5
COc1ccc(-c2nn(C)c(=O)c3ccccc23)cc1NS(C)(=O)=O | -10.0 | -7.0
CCn1cc(Br)c(C(=O)NN)n1 | nt | 0.9
Cc1ccc(-c2nnn(CC(=O)N(c3ccccc3)C(C(=O)NC3CCCC3)c3ccco3)n2)o1 (stereo unspecified) | 60.4* | -8.2
C=CCn1c(=O)c(C(=O)Nc2cccnc2)c(O)c2ccccc21 | nt | 7.5
NC(=O)C1CCN(CC(=O)c2c[nH]c3ccc(F)cc23)CC1 | -4.7 | -13.6
Cc1ccc(O)c(C(=O)c2cnc3c(c2)CN(C)C(=O)N3)c1 | nt | 10.0
C=CCNC(=O)c1sc(=S)n(-c2ccc(C(=O)OCC)cc2)c1N | 75.8* | -1.3
Cc1cc(C)n(CCc2nc(-c3ccco3)cs2)n1 | nt | -6.2
CCC(=O)Nc1sc2c(c1C(=O)N(C)C)CCCCC2 | nt | -3.7
Cc1nnc(NC(=O)c2ccc(-c3cccc(C(F)(F)F)c3)o2)s1 | 57.0* | 1.1
COC(=O)Cc1cc(=O)[nH]c(/N=C(/NC(=O)c2ccccc2)Nc2ccccc2C)n1 | 53.3* | nt
CCCC(=O)Nc1ccc(-c2nc3cc(C)c(C)cc3o2)c(O)c1 | 58.2* | -189.5
CC(=O)C1=C(C)NC(SCC(=O)c2ccc(F)cc2)=C(C#N)C1c1ccco1 (stereo unspecified) | -7.0 | 6.6
O=S(=O)(NCc1cc(-c2ccccc2Cl)no1)c1ccccc1 | nt | -4.2
S=c1[nH]nc(COc2ccccc2)n1C1CCCCC1 | 45.7 | 1.9
Cc1cccn2c(=O)c(C=Nc3ccccc3)c(NCCO)nc12 | -29.4 | 36.6*
Cc1ccc(C)c(NC(=O)CCC(=O)OC(C(=O)c2ccccc2)c2ccccc2)c1 (stereo unspecified) | nt | -9.5
CN(C)C(=O)COC(=O)[C@H](Cc1ccccc1)NC(=O)c1ccco1 | nt | -1.3
COC(=O)Nc1sccc1C(=O)Nc1sccc1C(=O)OC | 53.6* | -19.0
CC1(C)CC(=O)C2=C(C1)Nc1ccccc1NC2c1cccnc1 (stereo unspecified) | 4.3 | -15.7
SMILES | HIV RNase H inh | RmlCD inh mix
CCCCCCc1cc2cc(-c3nnc(-c4ccccc4O)o3)c(=O)oc2cc1O | 46.2 | 162.2*
CCOC(=O)c1ccc(-n2c(N)c(C(=O)NCc3ccco3)sc2=S)cc1 | 71.9* | 0.7
COc1cc(C2C3=C(CC(C)(C)CC3=O)Nc3c2c(=O)[nH]c(=O)n3Cc2ccccc2)ccc1O (stereo unspecified) | 67.5*! | nt
CCC(C)NC(=O)c1cnn2c(C)c3c(nc12)CCCC3 (stereo unspecified) | -14.4 | 95.0
c1csc(-c2nn3c(C4CCCCC4)nnc3s2)c1 | -9.6 | nt
CCCn1c(SCC(=O)N2CCN(S(=O)(=O)c3ccc(Cl)cc3)CC2)n[nH]c1=O | -16.4 | -13.1
Nc1c(S(=O)(=O)c2cccs2)c2nc3ccccc3nc2n1/N=C/c1cccc(O)c1 | 16.0 | -26.6
COc1ccccc1N1CCN(C(=O)c2cc(-c3ccc(C)cc3)on2)CC1 | -16.5 | 10.1
Cc1cc(C)c2c(n1)nn1c(NCCOCCO)cc(C)nc21 | -8.7 | 44.1*
CC1Cn2c(nnc2-c2cccc(N)c2)S1 (stereo unspecified) | -1.2 | -9.4
CNC(=O)c1cc2c(=O)n3cccc(C)c3nc2n(C(C)C)c1=N | -33.9 | 89.2*
COc1cccc(CNC(=O)C2CCN(S(=O)(=O)c3cccs3)CC2)c1 | nt | -13.5
Cc1ccc2c(nc3s/c(=C/c4cccs4)c(=O)n32)c1C | 80.5* | nt
O=C(Nc1nnc(Cc2ccccc2)s1)c1ccco1 | nt | 3.0
CCOCCn1c(SCc2ccccc2)nc2c1c(=O)[nH]c(=O)n2C | -31.7 | -1.7
COc1ccc(-c2c(C3=CCCCC3)oc3ccc(-c4ccc5c(c4)OCO5)cc23)cn1 | nt | 1.5
Cc1cc(-n2c(=O)c(C#N)cc3c(=O)n4ccccc4nc32)no1 | 4.1 | 54.7*
COC(=O)c1ccc(COC(=O)c2[nH]c(C)c(C(C)=O)c2C)o1 | -83.9 | -2.9
CCOC(=O)c1cc2c(=O)n3ccccc3nc2n(Cc2ccccc2)c1=N | -23.9 | 30.7*
